E coli growth-1 – bacterial growth inhibition, counter-screen for AddAB inhibitors | E. coli V3065 growth, OD600 absorbance, 18 h | inhibition, % at 11.9 µM | 330,000 compounds, 0.27% hits | AID 449728;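 active = inhibition above the campaign's mean inhibition across all tested compounds plus 3 SD, cut at about 9.9% in these data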;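 also: uninfected addAB+ strain grown without phage in ampicillin broth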
phage Ecoli inh – E. coli growth loss with phage present; growth absorbance; inhibition, % at 11.9 µM; 360,000 compounds, 0.26% hits; AID 651602; in the data active = inhibition above about 11%
Tat transport – blocks Tat-dependent protein export in E. coli. E. coli MC4100 TorA-mCherry Tat export, fluorescence. inhibition, % at 10 µM. 340,000 compounds, 0.036% hits. AID 488895;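 active = mean replicate inhibition at least 50% and at least half of replicates individually reaching 50%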;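 also: exported cargo escapes ClpAP degradation while cytoplasmic cargo is degraded and loses fluorescence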
E coli growth-2 – blocks Escherichia coli growth. 330,000 compounds, 0.21% hits. OD600, 23 h; stronger effect = lower value. OD600 absorbance (concentration not given with the values). AID 1053175;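 active = OD600 absorbance below the run mean of sample wells minus 3.6 SD, in any replicate, cut at about 0.56 in these data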
AddAB inh – less growth of phage-infected E. coli with AddAB. E. coli expressing H. pylori AddAB, absorbance growth. inhibition, % at 11.9 µM. 330,000 compounds, 0.29% hits. AID 435030; in the data active = inhibition above about 12%
Hits are given with their value; n = inactive; x = not tested or not shown; ! = not active in a repeat. Hits are enriched below; roughly 0.5% of the tested compounds scored in any of these assays.

SMILES	E coli growth-1	phage Ecoli inh	Tat transport	E coli growth-2	AddAB inh
Cc1cc(C(=O)N2C(C)CCCC2C)no1 (stereo not given)	n	n	n	n	n
S=C(Nc1ccc(Cl)c(Cl)c1)NC1CCN(Cc2ccccc2)CC1	11	n	n	n	n
C(=C\c1nc2ccccc2[nH]1)/c1ccccc1	n	n	n	0.53	n
CN(C1CCCCC1)S(=O)(=O)c1ccc(NC(=O)c2ccc(Br)o2)cc1	n	n	n	n	n
c1ccc2c(c1)CCC2=NNc1nc2ccccc2[nH]1	x	x	x	0.46	x
O=C(Nc1nnc(C2=COCCO2)o1)c1cccc(Br)c1	n	n	n	0.48	n
COC1C=CO[C@@]2(C)Oc3c(C)c(O)c4c(O)c(c(C=NN5CCN(C)CC5)c(O)c4c3C2=O)NC(=O)C(C)=CC=CC(C)C(O)C(C)C(O)C(C)C(OC(C)=O)C1C (stereo not given in full)	x	x	x	0.074	x
COc1ccc(N(CC(=O)Nc2cccc(C)c2C)S(=O)(=O)c2c(C)n[nH]c2C)cc1	n	n	n	n	n
CCCC[n+]1ccn(-c2nc3ccccc3nc2[N-]S(=O)(=O)c2ccccc2)c1	n	n	n	n	n
CCC(C)C1CN(C(C)CN2CCCC2CN2C(N)=NCC2Cc2ccccc2)C(=N)N1CCc1ccc(Cl)c(Cl)c1 (stereo not given)	x	x	x	n	x
COC(=O)NN=Cc1ccc([N+](=O)[O-])s1	x	x	x	n	x
c1ccc2c(NCCCN3CCOCC3)c3ccccc3nc2c1	10	n	x	n	15
COc1ccc(C=NN(C)C2=NCCN2)c(OC)c1OC	x	x	x	n	x
CCC(=O)NC(c1cccs1)c1cc(Cl)c2ccccc2c1O (stereo not given)	n	n	n	n	n
NC(=NCCCCCCN=C(N)N=C(N)Nc1ccc(Cl)cc1)N=C(N)Nc1ccc(Cl)cc1	x	x	x	0.0625	x
CC(C)C(=O)ON=C1CCS(=O)(=O)c2sccc21	x	x	x	n	x
O=C(NNc1ccccc1)c1ccccc1	x	n	n	n	x
O=C(Cc1cccs1)NNC(=S)NC(=O)c1ccco1	n	n	n	0.32	n
COc1cc(NS(=O)(=O)c2ccc(N)cc2)ncn1	16	x	x	x	21
CCC1=C2CCC3C(=O)N(C)C(=O)C3C2[C@@]2(Cc3ccccc3)C(=NCC(=O)OC)OC(=O)N2C1=O (stereo not given in full)	x	x	x	n	x
CC(C)(C)CC(=O)Nc1nnc(C(F)(F)F)s1	n	n	n	n	n
COc1ccc(C(=O)NN=Cc2ccc(OC(=O)c3cccs3)cc2)cc1	x	x	x	n	x
COc1ccc(NC(=O)N(C)CC2Oc3ccc(NS(=O)(=O)c4cccs4)cc3C(=O)N(C(C)CO)CC2C)cc1 (stereo not given)	x	x	x	n	x
CC(C)CC1CN=C(N)N1CC1CCCN1CC(C)N1CC(Cc2ccccc2)N(CCc2ccc(Cl)c(Cl)c2)C1=N (stereo not given)	x	x	x	0.197	x
O=C(NN=C/C(Br)=C/c1ccccc1)c1ccncc1	x	x	x	0.46	x
SMILES	E coli growth-1	phage Ecoli inh	Tat transport	E coli growth-2	AddAB inh
O=[N+]([O-])c1ccc2c(c1)oc1ccccc12	n	n	n	n	n
COc1cccc(C=NNc2ccc([N+](=O)[O-])cn2)c1O	x	x	x	0.41	x
S=C(NCc1ccccc1)NCc1cccc(CNC(=S)NCc2ccccc2)c1	10	n	n	n	n
CNC(CC(C)C)C(=O)NC1C(=O)NC(CC(N)=O)C(=O)NC2C(=O)NC3C(=O)NC(C(=O)NC(C(=O)O)c4cc(O)cc(O)c4-c4cc3ccc4O)C(O)c3ccc(c(Cl)c3)Oc3cc2cc(c3OC2OC(CO)C(O)C(O)C2OC2C[C@](C)(N)C(O)C(C)O2)Oc2ccc(cc2Cl)C1O (stereo not given in full)	n	n	n	0.4	n
CCn1cc(C(=O)O)c(=O)c2cc3c(cc21)OCO3	97	x	x	x	97
COC(=O)[C@@]1(Cc2ccc(OC)cc2)C2c3cc(C(=O)N(C)C)n(Cc4ccc(OC(F)(F)F)cc4)c3CC2CN1C(=O)c1ccccc1 (stereo not given in full)	x	x	x	n	x
Nc1ncn(C2O[C@H](CO)[C@@H](O)[C@H]2O)c(=O)n1 (stereo not given in full)	96	x	x	x	97
O=C(NCc1cccnc1)Nc1ccc(Cl)c(Cl)c1	n	n	n	n	n
COc1cc(C2CC=C(C(=O)O)C(c3cccc(Cl)c3)N2S(=O)(=O)c2ccc(C)cc2)cc(OC)c1OC (stereo not given)	x	x	x	n	x
CC[n+]1c(/C=C/c2ccc(N(C)C)cc2)ccc2ccccc21	n	n	n	0.47	n
CCCCn1c(=O)c(C(=O)NN=Cc2ccc(F)cc2)c(O)c2ccccc21	x	x	x	n	x
Cc1c(NC(=O)COc2ccc3ccccc3c2)c(=O)n(-c2ccccc2)n1C	n	n	x	0.52	n
Nc1nc(-c2ccccn2)nc(N)c1Cc1ccc(Cl)cc1Cl	n	n	n	0.36	n
